# Reference: ChEMBL document CHEMBL4513216, “Probing the Open Global Health Chemical Diversity Library for Multistage-Active Starting Points for Next-Generation Antimalarials” (ACS Infect Dis, 2020)
# Out of some 65,000 compounds screened, about 2,100 (3.2%) showed an effect of 50% or more. The median lay at about -52%. The entries come from a sample that favours strong results as a whole.
# Test system: Plasmodium falciparum
# Experiment: Screen against P. falciparum Asexual Blood Stage (ABS), at 5uM
# Assay type: functional, Dd2
# Conditions: tested at 5 uM
row,SMILES,INHIBITION [%]
1,Cc1noc(C)c1CN1C[C@@H]2C[C@@H](C)O[C@@H]2C1,-75.1
2,COc1c(C2SCC(=O)Nc3[nH]ncc32)cc2c(c1OC)OCO2 (stereo not given),-32.3
3,CN1CC(c2ccccc2)CC2(CCN(Cc3ncc[nH]3)CC2)C1 (stereo not given),82.5
4,CCN(C)C[C@@H]1CN(S(=O)(=O)c2cccc(Cl)c2)C[C@@H]1CO,75.3
5,c1cnc(N2CCOCC3(CN(Cc4ccsc4)CCO3)C2)nc1 (stereo not given),-62.3
6,COCCNC(=O)[C@H]1CN2CCC1C[C@@H]2Cn1cc(C(C)(C)C)nn1 (stereo not given in full),-65.8
7,O=S1(=O)C[C@@H]2[C@H](C1)N(Cc1ncc[nH]1)CCN2Cc1cccnc1,-89.75
8,Fc1cnc(N2CCCC3(CN(Cc4cccs4)CCO3)C2)nc1 (stereo not given),-78.4
9,C[C@@H]1C[C@@H]2CCN(Cc3ccncc3)C[C@H]2O1,-17.4
10,Cc1ccc(CNCc2cccc3cn[nH]c23)c(OC2CCOC2)c1 (stereo not given),78.7
11,CN(C)C[C@@H]1CN(C2CCN(c3ccccc3Cl)CC2)C[C@@H]1CO,74
12,COc1cc(C2SCC(=O)Nc3[nH]ncc32)cc(OC)c1OC (stereo not given),-200
13,Fc1cnc(N2CCCC3(CCN(Cc4nccs4)C3)C2)nc1 (stereo not given),25.5
14,CCOc1ccc(CN2CCCC(c3cc4ncccc4[nH]3)C2)cc1 (stereo not given),85
15,c1cnc(N2CCCC3(CCN(Cc4cccs4)C3)C2)nc1 (stereo not given),40.4
16,CCc1cnc(N)nc1NCCCn1cc(Cl)cn1,84.5
17,Cc1n[nH]c2c1C(c1ccc(Cl)cc1)SCC(=O)N2 (stereo not given),-12.6
18,CC(Cn1ccnc1)NS(=O)(=O)c1ccc(C#N)c(Cl)c1 (stereo not given),-24.8
19,Cc1cc(CC(C)NC2CCSCC2)[nH]n1 (stereo not given),-36.2
20,Cc1cc(F)ccc1N1CCC(N2C[C@@H](CN(C)C)[C@@H](CO)C2)CC1,92.6
21,COc1cc(CNC(C)Cn2ccnc2)cc2c1OCO2 (stereo not given),-46.3
22,c1ccc(O[C@@H]2CN(Cc3nccs3)[C@@H]3CCCO[C@@H]32)nc1,-4.8
23,COc1ccc(C(=O)C2CCCN(Cc3cc(C)n[nH]3)C2)c(OC)c1 (stereo not given),-4.88
24,c1cc(NC2CC3(CCN(Cc4cscn4)C3)C2)ncn1 (stereo not given),-13.3
25,CCOc1c(Br)cc(C2c3c(n[nH]c3C)N=C3COC(=O)C32)cc1OC (stereo not given),81.1
26,O=C(NC[C@H]1C[C@@H]2CCN1C[C@@H]2CN1CCCCC1)c1ccco1,-92.2
27,O=C(N[C@H]1CN(Cc2cccs2)[C@@H]2CCCO[C@H]12)c1cccnc1,-57.9
28,Fc1cnc(N2CCCC3(CCN(Cc4cccs4)C3)C2)nc1 (stereo not given),69.4
29,COc1ccccc1CN1CCC(c2nn(CCN)c3nccnc23)C1 (stereo not given),75.5
30,COC(=O)CCC(=O)NC(C)Cc1ccccc1Br (stereo not given),-63.4
